# IDE inh: inhibitors of human insulin-degrading enzyme in cells; AID 434962; hit rate 0.41% among 320,000; inhibition, % at 5.59 µM; HEK cells, FAbetaB cleavage, fluorescence polarization; P14735;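 active = percent inhibition above the average of all tested compounds plus 3 SD, set per screening campaign, cut at about 16% in these data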;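 also: IDE supplied by intact live HEK cells; FP after avidin binding of uncleaved biotin substrate so inhibition keeps polarization high; 0% = DMSO wells and 100% = 60 µM reference IDE inhibitor Ii1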
# Target sequence (P14735 whole entry, looked up): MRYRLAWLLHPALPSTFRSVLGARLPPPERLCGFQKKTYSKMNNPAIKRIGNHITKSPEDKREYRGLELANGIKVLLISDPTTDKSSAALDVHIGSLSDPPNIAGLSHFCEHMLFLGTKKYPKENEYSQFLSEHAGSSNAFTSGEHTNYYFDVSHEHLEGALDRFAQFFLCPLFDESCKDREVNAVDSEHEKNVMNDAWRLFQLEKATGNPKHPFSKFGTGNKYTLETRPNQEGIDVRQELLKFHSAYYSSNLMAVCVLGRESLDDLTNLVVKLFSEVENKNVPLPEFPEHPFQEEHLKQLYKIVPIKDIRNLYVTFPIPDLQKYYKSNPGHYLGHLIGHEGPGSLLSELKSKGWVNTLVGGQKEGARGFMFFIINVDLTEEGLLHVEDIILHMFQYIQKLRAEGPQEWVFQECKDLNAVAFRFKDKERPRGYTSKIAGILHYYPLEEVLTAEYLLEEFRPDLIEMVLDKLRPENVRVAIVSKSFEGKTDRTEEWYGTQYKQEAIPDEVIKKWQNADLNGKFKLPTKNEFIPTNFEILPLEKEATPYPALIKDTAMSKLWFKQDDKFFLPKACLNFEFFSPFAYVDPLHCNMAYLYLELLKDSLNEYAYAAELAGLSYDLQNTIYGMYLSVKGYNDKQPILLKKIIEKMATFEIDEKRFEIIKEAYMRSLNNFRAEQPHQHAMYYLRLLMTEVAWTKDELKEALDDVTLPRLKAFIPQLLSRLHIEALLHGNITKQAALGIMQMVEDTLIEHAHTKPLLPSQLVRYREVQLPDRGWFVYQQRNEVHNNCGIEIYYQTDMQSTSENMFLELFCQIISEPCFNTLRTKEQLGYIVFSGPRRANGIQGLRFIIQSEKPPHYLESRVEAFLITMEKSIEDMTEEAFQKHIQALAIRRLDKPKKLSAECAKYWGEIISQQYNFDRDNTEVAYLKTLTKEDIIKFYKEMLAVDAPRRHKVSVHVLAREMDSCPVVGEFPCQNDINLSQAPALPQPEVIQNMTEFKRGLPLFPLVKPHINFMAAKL
# RTF Ca sens inh: cardiac RTF calcium desensitization; IANBD-labeled cardiac RTF, Ca2+ fluorescence; inhibition, % at 7.15 µM; AID 493244; P19429+P45379; hit rate 0.12% among 340,000;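 active = inhibition above the mean inhibition of all tested compounds plus 3 SD, cut at about 17% in these data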;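 also: assay run at fixed EC70 calcium of 1.6 mM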
# CRFR2-BP antag: CRF-BP/CRF-R2 complex antagonism; AID 588475; inhibition, % at 11.8 µM; HEK293 CRF-R2/CRF-BP, CRF-induced calcium fluorescence; hit rate 0.59% among 350,000;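 active = inhibition of the ligand-induced calcium signal above about 50% at the single tested concentration, limit read from the data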
# CRFR2-BP ag: agonists of human CRF-binding protein/CRF-R2 receptor complex | hit rate 0.46% among 350,000 | activation, % at 13.2 µM | HEK293 CRF-R2/CRF-BP, calcium dye fluorescence (FLIPR); percent of saturating CRF peptide response;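 active = activation of at least 50%, plus an integration ratio under a set limit after plate pattern correction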;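 also: plate controls were neutral control wells without compound for no effect and CRF at EC100 for full effect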
# cardiac RTF act: cardiac RTF calcium sensitization. IANBD-labeled TnC RTF fluorescence at EC20 calcium; 0% EC20 calcium, 100% full calcium. activation, % at 7.2 µM. hit rate 0.24% among 340,000;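 active = activation above the mean over all tested compounds plus 3 SD, cut at about 30% in these data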;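 also: rise in fluorescence read as greater calcium sensitivity of cardiac thin filaments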
# IDE act: activators of human insulin-degrading enzyme in cells; P14735; HEK cells, FAbeta-B cleavage, fluorescence polarization; 0% vehicle, 100% cell-free pure enzyme wells; activation, % at 5.96 µM; hit rate 0.073% among 340,000;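 active = activation above the mean of all tested compounds plus 3 SD, set per screening campaign, cut at about 17% in these data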
# IDE inh confirm: cellular human IDE inhibition, confirmation. HEK cells, FAbetaB cleavage, fluorescence polarization. shares compounds with IDE inh. inhibition, % at 5.59 µM. hit rate 51% among 1,200;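 active = mean inhibition across triplicate wells above the cutoff set by the earlier primary insulin-degrading enzyme screen, cut at about 16% in these data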;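 also: 0% = DMSO wells and 100% = 60 µM reference IDE inhibitor Ii1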
# HEK293 tox: HEK cell cytotoxicity, counter-screen for IDE inhibitors. shares compounds with IDE inh. HEK293 cytotoxicity, ATP luminescence. inhibition, % at 5.59 µM. hit rate 28% among 1,200; in the data active = inhibition above about 22%;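 also: 0% = vehicle wells and 100% = reference cytotoxic drug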
# Numbers without * were called inactive; i = inactive; x = no result given. Shown are actives, neighbours in structure and some others; about 1.5% of the full set was active somewhere.
SMILES,IDE inh,RTF Ca sens inh,CRFR2-BP antag,CRFR2-BP ag,cardiac RTF act,IDE act,IDE inh confirm,HEK293 tox
CCCc1cc(=O)[nH]c(SCC(=O)Nc2ccc(Cl)c(S(=O)(=O)N3CCOCC3)c2)n1,4,-4,-1,-1,2,0,x,x
Cc1cccnc1NC(=O)Cn1nc(-c2ccccc2)oc1=S,3,9,7,-2,1,4,x,x
Cc1ccc2nc(-c3ccc(NC(=O)c4ccco4)cc3)[nH]c2c1,17*,0,35,-4,-4,-24,14,10
CCOC(=O)/C(=C/C1=CC(=C/N(C)C)/C(=O)O1)C(C)=O,16*,-56,-10,29,53*,-13,23*,4
CCOC(=O)C1(CC2CC2)CCN(C(=O)c2cccnc2C)CC1,9,-16,-5,-1,10,3,x,x
CCN(CC)S(=O)(=O)c1ccc(/C=C/C(=O)OCC(=O)NNC(=O)c2ccc(OC)cc2)cc1,6,2,4,-1,-3,2,x,x
O=C(Nc1ccc(C(=O)NCCCN2CCN(c3ccc(F)cc3)CC2)cc1)C1=CSCCO1,-3,5,-35,62*,-7,6,x,x
O=C(NNC(=O)C12CC3CC(CC(C3)C1)C2)c1ccncc1,0,-17,8,2,5,3,x,x
CC(CN1c2ccccc2Sc2ccccc21)N(C)C (stereo unspecified),-2,14,-21,1,-2,3,x,x
CN(C)c1ccc(/C=C/C(=O)c2c(O)c3ccccc3oc2=O)cc1,25*,-17,-81,129*,24,-71,36*,5
CN(C)c1ccc(/C=C2\SC(=S)N(Nc3ncc(C(F)(F)F)cc3Cl)C2=O)cc1,49*,-339,-147,159*,147*,-155,130*,10
Cc1cc(C)c(NC(=O)CCCn2c(=O)oc3ccccc32)c(C)c1,-1,-3,-4,0,-4,3,x,x
Cn1cccc1/C=C1\SC(=S)N(NC(=O)c2ccccc2Cl)C1=O,4,-16,2,2,10,-5,x,x
CCNC(=S)N1CCN(c2nc(-c3ccc(F)cc3)cs2)CC1,19*,6,5,-4,-5,-16,6,15
Clc1ccc2[nH]c3c(N4CCC5(CC4)OCCO5)ncnc3c2c1,22*,x,7,0,x,x,10,60*
CN(C)c1ncnc2c1ncn2C1CCCO1 (stereo unspecified),x,-11,6,0,6,3,x,x
COc1ccc(Cn2c(-c3ccc(OC)cc3)nc3c(c(=O)c4ccccc4n3C)c2=O)cc1,-11,x,x,x,x,x,x,x
COc1ccc(/C=C/C(=O)C2C(=O)C=C(C)OC2=O)cc1O (stereo unspecified),28*,4,-39,2,-8,-12,9,20
CN(C)c1cccc(C(=O)OCC(=O)NC(=O)NCc2ccccc2)c1,3,-1,2,-6,3,-3,x,x
CC(Sc1nnc(-c2cccnc2)n1C)C(=O)N1CCOCC1 (stereo unspecified),5,5,15,5,-2,-2,x,x
O=C(N/N=C/c1ccc(Cl)cc1Cl)c1cccc(N2CCCC2=O)c1,34*,9,11,-2,-9,-8,15,19
CCN1C/C(=C/c2ccc(N3CCOCC3)cc2)C(=O)/C(=C/c2ccc(N3CCOCC3)cc2)C1,18*,-22,-126,114*,27,-24,29*,94*
N#C/C(=C\c1ccc(O)c(O)c1)C(=O)NCCCc1ccccc1,29*,-21,-10,3,23,-37,38*,14
O=C(O)Cc1sc(NC2CCCCC2)nc1-c1ccc(Cl)cc1,20*,9,-14,1,6,8,-3,11
NC(=O)c1ccc(NCc2ccco2)c([N+](=O)[O-])c1,-3,-5,71*,-5,-5,6,x,x
SMILES,IDE inh,RTF Ca sens inh,CRFR2-BP antag,CRFR2-BP ag,cardiac RTF act,IDE act,IDE inh confirm,HEK293 tox
COC(=O)c1sc(NC(=O)c2cc(-c3ccccc3)nc3ccccc23)c(C#N)c1C,-4,-1,21,54*,1,3,x,x
CCOc1ccc(C(=O)Nc2cccc3ncccc23)cc1Cl,10,-4,-24,-1,-8,2,x,x
CCOc1ccc(Cl)cc1/C=N/NC(=O)CNC(=O)c1ccccc1,26*,11,-13,-1,-2,-6,6,15
COc1ccc(Cl)cc1NC(=O)CSc1nnc(CN2CCOCC2)n1-c1ccc(Cl)cc1,18*,0,-22,11,-3,-10,4,16
Cc1nc(Cc2nnc(SC(C)C(=O)Nc3ccccc3)o2)cs1 (stereo unspecified),x,x,-4,-2,x,x,x,x
Cc1cccc(N=Cc2[nH]c3ccc(Br)c(Cl)c3c2O)c1,22*,-87,-190,192*,63*,-28,23*,11
CN(C)C=Nc1c(Br)cc(Br)c2nonc12,26*,-56,-66,109*,32*,-31,62*,7
O=c1c2ccccc2c(-c2cccc(C(F)(F)F)c2)nn1-c1ccccc1,-4,5,0,2,-8,4,x,x
COC(=O)c1c(NC(=O)c2ccc(N(C)S(=O)(=O)c3ccc(C)cc3)cc2)sc2c1CCCC2,-2,0,6,3,1,9,x,x
CC(C)(C)C(=O)Nc1nnc(SCC(=O)NC2CCCC2)s1,2,-25,-13,-1,-5,6,x,x
Cc1[nH]c2ccccc2c1/C=N/Nc1ccc([N+](=O)[O-])cc1S(=O)(=O)Nc1ccc(Cl)cc1,5,-5,-141,109*,8,6,x,x
Cc1ccc(NC(=S)NC2CCCC2)cc1C,2,8,12,-5,7,4,x,x
CC(=O)c1ccc(N2CCN(CC(=O)N(C3CC3)C3CCS(=O)(=O)C3)CC2)c(F)c1 (stereo unspecified),-1,-14,-3,-1,6,1,x,x
CC1(C)Cc2c(sc3c2c(=O)n(Cc2ccccc2)c2nncn32)CO1,x,2,6,-1,2,0,x,x
O=C(NCCN1CCOCC1)c1ccccc1[N+](=O)[O-],-1,6,1,-1,2,-1,x,x
O=C(C1CCN(Cc2cccs2)CC1)N1CCN(Cc2ccc3c(c2)OCO3)CC1,-7,-3,21,0,-4,4,x,x
O=C(NCCC(=O)N1CCC2(CC1)NCCc1[nH]cnc12)c1cccc(Cl)c1,-2,-9,10,0,1,4,x,x
